Data reported in PubChem BioAssay (Tox21).
Unmarked numbers belong to inactive results. Results filed as inconclusive are left out. A call without a number means that no potency is given here. The source made the active and inactive calls. Unless noted, calls come from the whole dose curve; as a rule, active = well fitted curve in the direction sought with a large enough effect in the repeat runs; inconclusive = weak or mixed curves; inactive = no such curve, though single readings can be large; an effect the other way counts as inactive or inconclusive.

Experiments:
[1] = qHTS assay to identify small molecule agonists of the androgen receptor (AR) signaling pathway in the presence of an antagonist - cell viability counter screen (AID 1259379); note: nearly all actives have a fitted effect of over 25% in size; note: potency is the fitted concentration of half-maximal effect
Outline: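 Each compound was tested at 15 concentrations on MDA-kb2 cells in the presence of 3.0uM nilutamide. Viability was measured by CellTiter-Fluor fluorescence after a 16 hr incubation at 37C in a CO2-free atmosphere.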

[2] = qHTS assay to identify small molecule agonists of the estrogen receptor beta (ER-beta) signaling pathway - cell viability counter screen (AID 1259380); note: nearly all actives have a fitted effect of over 30% in size; note: potency is the fitted concentration of half-maximal effect
Outline: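 Compounds dissolved in DMSO were pin-transferred onto ER-beta-UAS-bla HEK293T cells that had settled 6 hr, and exposure ran 16 hr at 37C. Following the reporter read, CellTiter-Glo luminescence after 30 min at room temperature indicated cytotoxicity.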

[3] = qHTS assay to identify small molecule agonists or antagonists of the thyroid stimulating hormone receptor (TSHR) signaling pathway - wild type cell line counter screen (AID 1259384; calls by dose curve)
Outline: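 Wild-type Hek293 cells, 800/well, 18 h at 37C, then compound with Ro20-1724 for 30 min RT. cAMP by HTRF (cAMP-d2/anti-cAMP cryptate), 1 h RT, fluorescence read. 15 concentrations, triplicates.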

[4] = target: Thyrotropin receptor (Homo sapiens) (UniProt P16473); assay: qHTS assay to identify small molecule antagonists of the thyroid stimulating hormone receptor (TSHR) signaling pathway (AID 1259385; calls by dose curve; note: nearly all actives have a fitted effect of over 20% in size)
Outline: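 TSHR-HEK293 cells (800/well) plated 18 h, then compounds with Ro20-1724 and TSH at 1.5 ng/mL final, 30 min at room temperature. cAMP quantified by HTRF (cAMP-d2/anti-cAMP-cryptate, 1 h); 15 concentrations in triplicate.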

[5] = qHTS assay to identify small molecule agonists of the estrogen receptor alpha (ER-alpha) signaling pathway in the presence of an antagonist - cell viability counter screen (AID 1259386);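 note: cells exposed to compounds for 22 h at 37 °C before the viability read; nearly all actives have a fitted effect of over 30% in size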; note: potency is the fitted concentration of half-maximal effect
Outline: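 Using estrogen-depleted VM7Luc4E2 cells, the 15-concentration compound series was applied together with 10.0nM ICI-182,780 and incubated 22hr at 37C/5% CO2. Cell viability was then scored by CellTiter-Fluor.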

[6] = target: Progesterone receptor (Homo sapiens) (UniProt P06401); assay: qHTS assay to identify small molecule agonists of the progesterone receptor (PR) signaling pathway (AID 1346784; calls by dose curve; note: nearly all actives have a fitted effect of over 30% in size)
Outline: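 Compounds were tested for PR agonism in HEK 293T cells bearing a beta-lactamase gene under UAS control. Treatment lasted 16 hr at 37C; signal came from fluorescence of a FRET substrate.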

[7] = target: Progesterone receptor (Homo sapiens) (UniProt P06401); assay: qHTS assay to identify small molecule antagonists of the progesterone receptor (PR) signaling pathway (AID 1346795; active = well fitted inhibition curve with a large enough effect in the signal ratio in the repeat runs, not every such curve was filed as active; the % refers to the signal ratio; note: potency is the fitted concentration of half-maximal effect)
Outline: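 In HEK293T cells bearing the PR-UAS-bla reporter, compound effects on promegestone-driven (1 nM) beta-lactamase expression are assessed after 16 hr using a fluorescent FRET substrate incubated 2 hr at room temperature.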

[8] = qHTS assay to identify small molecule antagonists of the progesterone receptor (PR) signaling pathway - cell viability counter screen (AID 1346798); note: nearly all actives have a fitted effect of over 50% in size; note: potency is the fitted concentration of half-maximal effect
Outline: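 Following a 4 hr attachment, PR-UAS-bla HEK293T cells in charcoal-stripped FBS medium were exposed to compounds with R5020 for 16 hr; CellTiter-Glo was added and luminescence read after 30 min at room temperature.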

[9] = qHTS assay to identify small molecule agonists of the progesterone receptor (PR) signaling pathway - cell viability counter screen (AID 1346799; calls by dose curve; note: nearly all actives have a fitted effect of over 45% in size)
Outline: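 Here, 3,000 PR-UAS-bla HEK293T cells per well were treated with compounds for 16 hr after a 6 hr preincubation at 37C and 5% CO2; cell viability is the CellTiter-Glo luminescence signal.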

[10] = qHTS assay to identify small molecule antagonists of the TGF-beta/Smad signaling pathway - cell viability counter screen (AID 1346824); note: nearly all actives have a fitted effect of over 50% in size; note: potency is the fitted concentration of half-maximal effect
Outline: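 SBE-bla HEK 293T cells, incubated overnight, then compound plus 0.25 ng/mL TGF-beta1 (stock added) for 5 hr at 37 C. Viability was read in the same wells by CellTiter-Glo luminescence after 30 min at room temperature.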

[11] = qHTS assay to identify small molecule agonists of the TGF-beta/Smad signaling pathway - cell viability counter screen (AID 1346829); note: top concentration of the series differs between compounds; nearly all actives have a fitted effect of over 45% in size
Outline: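 Same-well cytotoxicity: CellTiter-Glo added after the 2 hr room-temperature beta-lactamase substrate step, luminescence measured 30 min later; cells had 5 hr of compound at 37 C.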

[12] = qHTS assay to identify small molecule agonists of the TGF-beta/Smad signaling pathway (AID 1346859; active = well fitted activation curve with a large enough effect in the signal ratio in the repeat runs, not every such curve was filed as active; the % refers to the signal ratio; note: series mostly up to about 77 µM)
Outline: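 Each well held 4,000 SBE-bla HEK 293T cells incubated overnight before compound addition; 5 hr later the cleavable FRET substrate went on for 2 hr at room temperature, and fluorescence was read at two emissions.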

[13] = target: Thyrotropin-releasing hormone receptor (Homo sapiens) (UniProt P34981); assay: qHTS assay to identify small molecule antagonists of the thyrotropin-releasing hormone receptor (TRHR) signaling pathway (AID 1346877; active = well fitted inhibition curve with a large enough effect in the repeat runs, not every such curve was filed as active; note: series mostly up to about 51 µM)
Outline: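 Calcium signal in dye-loaded TRHR/HEK293 cells; compounds added 5 min before TRH (1 nM final); fluorescence monitored 3 min at 1 s steps.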

[14] = target: Thyrotropin-releasing hormone receptor (Homo sapiens) (UniProt P34981); assay: qHTS assay to identify small molecule agonists of the thyrotropin-releasing hormone receptor (TRHR) signaling pathway (AID 1346891; calls by dose curve; note: series mostly up to about 58 µM)
Outline: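 Screening of agonists relied on calcium signalling in HEK293 cells expressing human TRHR: dye loading 2 h at 37 °C preceded compound addition and a 3-min fluorescence time course.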

[15] = Human pregnane X receptor (PXR) small molecule agonists, qHTS cell viability counter screen (AID 1346977); note: nearly all actives have a fitted effect of over 50% in size; note: potency is the fitted concentration of half-maximal effect
Outline: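 Tox21 qHTS format; PXR-Luc HepG2, 2,000/well, charcoal-stripped FBS 5%. Cpd exposure 24hr. Read: CellTiter-Fluor fluorescence, multiplexed with luciferase.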

[16] = Caspase-3/7 induction in HepG2 cells by small molecules, qHTS assay (AID 1346978); note: nearly all actives have a fitted effect of over 15% in size
Outline: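 Wild-type HepG2 cells, 2,000/well, settled 5 hr at 37 C and 5% CO2, then compound-treated for 17 hr; caspase-3/7 activity read by luminescent Caspase-Glo 3/7 after 30 min at room temperature.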

[17] = Caspase-3/7 induction in CHO-K1 cells by small molecules, qHTS cell viability counter screen (AID 1346979); note: nearly all actives have a fitted effect of over 35% in size; note: potency is the fitted concentration of half-maximal effect
Outline: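 CellTiter-Fluor viability check, qHTS format: wild-type CHO-K1, 16hr compound treatment, 1hr reagent incubation, fluorescence read.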

[18] = qHTS assay to identify small molecule antagonists of the estrogen receptor beta (ER-beta) signaling pathway - cell viability counter screen (AID 1259382);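 note: HEK293T cells carrying ER-beta-UAS-bla reporter stimulated with estradiol; series mostly up to about 92 µM; nearly all actives have a fitted effect of over 55% in size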
Outline: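 CellTiter-Glo ATP luminescence measured after the LiveBLAzer read in the same wells; ER-beta-UAS-bla HEK293T cells, 16 hr compound treatment with 1nM 17-beta-estradiol agonist at 37C, 5% CO2.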

[19] = target: Estrogen receptor (Homo sapiens) (UniProt P03372); assay: qHTS assay to identify small molecule agonists of the estrogen receptor alpha (ER-alpha) signaling pathway in the presence of an antagonist (AID 1259383; calls by dose curve; note: nearly all actives have a fitted effect of over 15% in size; note: potency is the fitted concentration of half-maximal effect; for activation: top concentration of the series differs between compounds)
Outline: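 Luminescent ERE-luciferase reporter, VM7Luc4E2 cells (endogenous ER-alpha); 10.0nM ICI-182,780 final; 15-point compound titration; 22hr at 37C; ONE-Glo, 30min RT.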

[20] = target: Androgen receptor (Homo sapiens) (UniProt P10275); assay: qHTS assay to identify small molecule agonists of the androgen receptor (AR) signaling pathway in the presence of an antagonist (AID 1259381; calls by dose curve; note: nearly all actives have a fitted effect of over 15% in size; note: potency is the fitted concentration of half-maximal effect)
Outline: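 Plated MDA-kb2 cells (3,000/well) were pre-incubated 5hr, given nilutamide (3.0uM final) or buffer, then dosed with compounds in DMSO at 15 concentrations. Luciferase activity was quantified by luminescence after 16hr at 37C.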

Sequence of Progesterone receptor (Homo sapiens) (P06401 whole entry, looked up): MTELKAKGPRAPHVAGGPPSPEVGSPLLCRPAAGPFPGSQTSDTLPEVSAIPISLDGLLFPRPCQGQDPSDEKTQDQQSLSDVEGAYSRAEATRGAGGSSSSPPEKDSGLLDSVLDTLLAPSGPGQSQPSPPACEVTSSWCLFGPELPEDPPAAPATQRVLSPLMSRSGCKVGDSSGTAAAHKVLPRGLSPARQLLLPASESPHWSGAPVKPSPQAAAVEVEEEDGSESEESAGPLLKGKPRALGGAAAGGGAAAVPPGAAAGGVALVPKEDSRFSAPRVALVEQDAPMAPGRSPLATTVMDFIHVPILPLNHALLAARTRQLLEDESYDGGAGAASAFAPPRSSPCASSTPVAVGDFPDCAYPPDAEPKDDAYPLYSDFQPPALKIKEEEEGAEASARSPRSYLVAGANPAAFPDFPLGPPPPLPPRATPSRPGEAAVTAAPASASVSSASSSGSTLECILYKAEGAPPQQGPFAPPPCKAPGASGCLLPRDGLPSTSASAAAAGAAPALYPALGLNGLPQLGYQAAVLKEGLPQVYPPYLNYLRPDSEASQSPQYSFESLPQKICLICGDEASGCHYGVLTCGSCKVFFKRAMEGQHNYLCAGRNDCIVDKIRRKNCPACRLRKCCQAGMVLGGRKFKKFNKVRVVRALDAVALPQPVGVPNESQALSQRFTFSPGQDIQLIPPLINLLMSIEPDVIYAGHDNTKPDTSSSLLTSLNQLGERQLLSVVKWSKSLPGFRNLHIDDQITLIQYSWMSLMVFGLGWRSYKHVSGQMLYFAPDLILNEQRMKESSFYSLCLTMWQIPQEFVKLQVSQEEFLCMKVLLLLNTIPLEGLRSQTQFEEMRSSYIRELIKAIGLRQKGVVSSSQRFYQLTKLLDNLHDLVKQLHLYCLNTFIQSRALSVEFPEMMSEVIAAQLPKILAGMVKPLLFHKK
Sequence of Thyrotropin receptor (Homo sapiens) (P16473 whole entry, looked up): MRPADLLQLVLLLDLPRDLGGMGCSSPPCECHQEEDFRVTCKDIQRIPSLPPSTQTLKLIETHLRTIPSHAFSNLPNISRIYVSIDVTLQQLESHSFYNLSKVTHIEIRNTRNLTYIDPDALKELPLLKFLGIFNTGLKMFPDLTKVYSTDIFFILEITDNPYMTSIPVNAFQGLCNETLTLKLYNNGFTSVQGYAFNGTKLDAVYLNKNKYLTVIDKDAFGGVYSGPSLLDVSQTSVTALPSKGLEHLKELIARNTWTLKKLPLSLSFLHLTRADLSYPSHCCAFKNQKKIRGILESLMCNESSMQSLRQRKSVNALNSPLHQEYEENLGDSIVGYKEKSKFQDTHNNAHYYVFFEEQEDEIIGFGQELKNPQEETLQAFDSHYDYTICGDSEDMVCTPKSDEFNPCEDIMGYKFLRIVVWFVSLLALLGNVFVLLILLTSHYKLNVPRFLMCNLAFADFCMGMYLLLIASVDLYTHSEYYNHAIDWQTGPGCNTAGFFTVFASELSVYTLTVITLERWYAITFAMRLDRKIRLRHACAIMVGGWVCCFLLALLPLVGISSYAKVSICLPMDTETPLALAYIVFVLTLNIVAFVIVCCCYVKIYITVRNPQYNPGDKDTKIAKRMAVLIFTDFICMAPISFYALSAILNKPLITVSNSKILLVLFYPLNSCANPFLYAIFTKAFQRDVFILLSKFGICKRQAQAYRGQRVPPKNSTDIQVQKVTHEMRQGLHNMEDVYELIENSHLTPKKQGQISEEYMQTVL
Sequence of Androgen receptor (Homo sapiens) (P10275 whole entry, looked up): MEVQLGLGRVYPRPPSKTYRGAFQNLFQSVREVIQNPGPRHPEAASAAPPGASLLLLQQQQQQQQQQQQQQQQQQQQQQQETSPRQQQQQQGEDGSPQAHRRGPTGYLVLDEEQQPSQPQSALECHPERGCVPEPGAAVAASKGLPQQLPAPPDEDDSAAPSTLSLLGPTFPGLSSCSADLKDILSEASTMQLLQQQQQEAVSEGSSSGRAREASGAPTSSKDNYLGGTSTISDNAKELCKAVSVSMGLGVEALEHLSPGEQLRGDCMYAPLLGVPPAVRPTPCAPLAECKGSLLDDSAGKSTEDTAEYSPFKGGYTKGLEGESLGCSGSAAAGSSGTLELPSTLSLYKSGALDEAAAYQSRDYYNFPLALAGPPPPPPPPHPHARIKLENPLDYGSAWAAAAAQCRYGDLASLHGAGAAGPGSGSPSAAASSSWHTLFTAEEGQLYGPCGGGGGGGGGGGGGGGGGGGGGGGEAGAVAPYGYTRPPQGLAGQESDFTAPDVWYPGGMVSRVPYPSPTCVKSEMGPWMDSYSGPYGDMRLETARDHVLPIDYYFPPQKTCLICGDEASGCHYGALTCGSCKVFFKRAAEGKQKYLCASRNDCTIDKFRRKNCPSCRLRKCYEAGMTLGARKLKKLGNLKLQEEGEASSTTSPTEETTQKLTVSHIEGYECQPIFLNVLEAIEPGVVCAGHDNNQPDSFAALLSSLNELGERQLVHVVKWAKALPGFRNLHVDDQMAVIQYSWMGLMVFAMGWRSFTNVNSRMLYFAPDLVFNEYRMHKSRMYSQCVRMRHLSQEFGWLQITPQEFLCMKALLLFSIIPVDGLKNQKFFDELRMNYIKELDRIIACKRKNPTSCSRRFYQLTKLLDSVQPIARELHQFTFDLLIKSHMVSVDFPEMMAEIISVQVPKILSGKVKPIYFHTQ
Sequence of Estrogen receptor (Homo sapiens) (P03372 whole entry, looked up): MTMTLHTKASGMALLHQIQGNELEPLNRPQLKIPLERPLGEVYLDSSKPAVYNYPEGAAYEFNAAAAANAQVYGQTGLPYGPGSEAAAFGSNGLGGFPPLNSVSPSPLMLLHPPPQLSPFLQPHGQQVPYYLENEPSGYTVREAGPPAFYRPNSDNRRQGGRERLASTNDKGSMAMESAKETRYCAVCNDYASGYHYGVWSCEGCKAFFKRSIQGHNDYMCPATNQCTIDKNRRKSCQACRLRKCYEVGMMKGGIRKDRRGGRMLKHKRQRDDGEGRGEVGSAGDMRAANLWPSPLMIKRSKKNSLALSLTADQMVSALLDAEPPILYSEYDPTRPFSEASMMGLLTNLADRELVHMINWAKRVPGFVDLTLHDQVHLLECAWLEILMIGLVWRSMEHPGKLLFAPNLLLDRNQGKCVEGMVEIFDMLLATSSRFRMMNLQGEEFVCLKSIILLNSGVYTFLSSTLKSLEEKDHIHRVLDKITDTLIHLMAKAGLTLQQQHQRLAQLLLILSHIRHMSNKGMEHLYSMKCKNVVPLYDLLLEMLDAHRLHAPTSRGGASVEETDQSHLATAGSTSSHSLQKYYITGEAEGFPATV
Sequence of Thyrotropin-releasing hormone receptor (Homo sapiens) (P34981 whole entry, looked up): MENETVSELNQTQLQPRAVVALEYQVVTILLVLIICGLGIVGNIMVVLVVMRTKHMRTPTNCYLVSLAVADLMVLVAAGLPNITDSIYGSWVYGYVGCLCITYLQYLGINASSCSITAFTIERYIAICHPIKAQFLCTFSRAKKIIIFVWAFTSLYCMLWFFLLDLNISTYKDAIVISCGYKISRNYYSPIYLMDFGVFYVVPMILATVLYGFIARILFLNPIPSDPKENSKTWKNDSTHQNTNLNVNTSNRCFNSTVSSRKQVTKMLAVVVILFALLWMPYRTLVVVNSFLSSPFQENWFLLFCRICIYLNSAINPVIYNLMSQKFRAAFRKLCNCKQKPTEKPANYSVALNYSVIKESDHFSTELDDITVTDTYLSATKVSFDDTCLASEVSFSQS

SMILES	Potency [1]	Potency [2]	Potency [3]	Potency [4]	Potency [5]	outcome [6]	Potency [7]	Potency [8]	Potency [9]	Potency [10]	Potency [11]	outcome [12]	Potency [13]	Potency [14]	Potency [15]	Potency [16]	Potency [17]	Potency [18]	Potency [19]	Potency [20]
NCc1ccco1	inactive	inactive	inactive	inactive	inactive	inactive	inactive	inactive	inactive	inactive	inactive	inactive	inactive	inactive	inactive	inactive	inactive			
O=C(Nc1ccc([N+](=O)[O-])cc1)Nc1ccc([N+](=O)[O-])cc1 (tested in a mixture with another compound)	inactive	0.596 µM (active)	inactive	inactive	inactive	inactive		1.19 µM (active)	inactive	inactive		inactive	inactive	inactive	inactive	inactive				
S=C1NC=NC2N=CNC12 (stereo not given)	inactive	3.44 µM (active)		inactive	inactive	inactive				3.47 µM (active)		inactive	inactive	inactive	inactive	inactive				
c1ccc(C[P+](c2ccccc2)(c2ccccc2)c2ccccc2)cc1	2.73 µM (active)				27.3 µM (active)	inactive		inactive			inactive		inactive	inactive	24.3 µM (active)	inactive	61.1 µM (active)	inactive	inactive	
CC(C)(C)c1ccc(OC2CCCCC2O)cc1 (stereo not given)	inactive			inactive		inactive		inactive	inactive	inactive		inactive	inactive		inactive		61.1 µM (active)		inactive	inactive
C1CCSC1	inactive	inactive	inactive	inactive	inactive	inactive		inactive	inactive	inactive	inactive	inactive			inactive	inactive	inactive		inactive	
Nc1ccc(Oc2cccc(Oc3ccc(N)cc3)c2)cc1	inactive		inactive	inactive	inactive	inactive	30.6 µM (active)			inactive			inactive	inactive	inactive	inactive	inactive	inactive	inactive	
Oc1ccc(Cl)cc1C1CCCC1	inactive		inactive	inactive	inactive	inactive		inactive	inactive	inactive	inactive	inactive	inactive	inactive	inactive			inactive	inactive	
C=Cc1ccc(O)c(OC)c1	inactive			inactive	inactive	inactive			inactive		inactive	inactive	inactive		inactive	inactive	inactive		inactive	
Cc1ccc(Cl)c(N)c1Cl	inactive	inactive	inactive	inactive	inactive					inactive	inactive	inactive				inactive	inactive	inactive		
C1=CCCC1	inactive		inactive	inactive	inactive			inactive	inactive		inactive	inactive	inactive		inactive	inactive	inactive		inactive	inactive
CCCOC(=O)c1ccc(O)cc1	inactive		inactive			inactive				inactive	inactive	inactive	inactive		inactive	inactive	inactive		47.5 µM (active)	
CC(C)(C)C1=CC(=O)C(C(C)(C)C)=CC1=O	inactive		inactive	inactive	inactive	inactive	inactive	inactive	inactive	inactive	inactive	inactive	inactive	inactive	inactive	inactive		inactive		inactive
CCCCCCCCCCCC(=O)Cl	inactive	34.4 µM (active)	inactive	inactive	inactive	inactive		inactive	inactive	inactive	inactive	inactive	inactive	inactive	inactive	inactive	inactive		inactive	
CC(C)=CCC[C@H](C)CC=O	inactive	inactive		inactive	inactive	inactive		inactive	inactive		inactive	inactive			inactive	inactive	inactive			
Cc1ccc(C=O)cc1	inactive	inactive	inactive	inactive	inactive	inactive	inactive	inactive	inactive		inactive	inactive	inactive	inactive	inactive	inactive	inactive		inactive	
Nc1ccc(Cl)c([N+](=O)[O-])c1	inactive				inactive	inactive	54.5 µM (active)		inactive	inactive	inactive		inactive	inactive	inactive	inactive	54.5 µM (active)			inactive
CCN(CC)c1ccc(C=O)cc1	inactive		inactive		inactive	inactive		inactive	inactive	inactive	inactive		inactive		inactive	inactive	inactive	inactive	inactive	34.4 µM (active)
CC(O)(c1ccc(Cl)cc1)c1ccc(Cl)cc1	inactive	inactive	inactive	inactive	inactive	inactive			inactive	inactive		inactive		inactive					inactive	
